# According to PubChem BioAssay AID602141 (Sanford-Burnham Center for Chemical Genomics, 2011):
# Among all 360,000 compounds or so, about 1,300 (0.36%) were called active. Many of the other results were omitted from the sample, so actives are more common in it than they were. A number with no mark means an inactive call.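 The calls were made as follows: active = corrected activity change at or below -50% at 5 µM; inactive = the rest.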
# Test: KKLEB cell viability reduction – uHTS, fluorescence assay plates, cytotoxicity control for CF NF-kB inhibitor project, primary screen (AID 602141)
# Conditions: KKLEB CF airway cells viability, ATPlite luminescence, overnight, at 5 µM, stronger effect = lower value
row,SMILES,activity change (cytotoxicity)
1,CC(Cc1ccccc1)NCCC(c1ccccc1)c1ccccc1 (stereo not given),-16.7%
2,O=c1[nH]c2ccccc2n1C1CCN(C(c2ccnc3ccccc23)c2nnnn2Cc2ccccc2)CC1 (stereo not given),-13.5% [cells stimulated with P. aeruginosa culture filtrate]
3,CC1=C(C(=O)Nc2ccccc2)SCCO1,-58.9% (active)
4,c1ccc(C2NCc3ccccc3-n3cccc32)cc1 (stereo not given),-7.9%
5,CCOc1cccc(=NC2CCCCC2)c2c(C)[nH]c(C)c12,4.1%
6,O=c1[nH]c(CN2CC=C(c3ccccc3)CC2)nc2scc(-c3cccs3)c12,0.9%
7,CCc1cccc2c(C#N)cn(CC(=O)N3CCOCC3)c12,3.2%
8,COc1ccc(NC(=O)c2cn(CCC#N)nc2-c2ccc([N+](=O)[O-])cc2)cc1,-13.1%
9,c1cncc(CNCCc2c[nH]c3ccccc23)c1,7.7%
10,O=c1[nH]c2ccccc2n1C1CCN(C(c2ccccc2)c2nnnn2Cc2ccccc2)CC1 (stereo not given),-106% [cells stimulated with P. aeruginosa culture filtrate] (active)
11,CC(=O)NCC1=C(c2ccc3ccccc3c2)C[C@@H]2CC[C@H]1N2Cc1ccco1,-7.6%
12,COC(=O)C1=C(c2ccc(Cl)c(C(F)(F)F)c2)C[C@@H]2CC[C@H]1N2C(=O)NC(C)C,-0.4% [cells stimulated with P. aeruginosa culture filtrate]
13,CSCCC(c1nnnn1C(C)(C)C)N1CCC(n2c(=O)[nH]c3ccccc32)CC1 (stereo not given),-1.4% [cells stimulated with P. aeruginosa culture filtrate]
14,CC1([N+](=O)[O-])COP(=O)(Nc2ccc(F)cc2)OC1 (stereo not given),8.2% [cells stimulated with P. aeruginosa culture filtrate]
15,C[C@@]1([C@@H](NP(=O)(c2ccccc2)c2ccccc2)c2ccccc2)C[C@H]1CCO,15%
16,CC1=C(C(=O)Nc2ccccc2)S(=O)(=O)CCO1,-6%
17,O=C(CSC1c2ccccc2-c2ccccc21)N/N=C/c1ccccc1,11.7%
18,CCc1nc2ccccc2c(=O)n1-c1cccc(OC)c1,-1.5%
19,Cc1ccc(C(C)C)c(OCC(=O)N2CCN(CC(=O)N3CCOCC3)CC2)c1,-1.3% [cells stimulated with P. aeruginosa culture filtrate]
20,COC1C(O)C(C)OC(OC2CCC3(C=O)C(CCC4C3CCC3(C)C(C5=CC(=O)OC5)CCC43O)C2)C1O (stereo not given),-58.4% [cells stimulated with P. aeruginosa culture filtrate] (active)
21,Cc1ccc2c(c1)C1CN(C)CCC1N2C(=O)Cn1nnc(-c2ccccc2F)n1 (stereo not given),2%
22,CC12CCC(O)CC1CCC1C2CCC2(C)C(C(=O)CC(O)C(F)(F)F)CCC12 (stereo not given),3.6% [cells stimulated with P. aeruginosa culture filtrate]
23,Cc1nn(Cc2ccccc2Cl)c(Cl)c1C(=O)OC(C(=O)NC(N)=O)C(C)C (stereo not given),-1.6%
24,CC(=O)OC1C2(CC3N4C(=O)C5(CO)SSC4(CC31O)C(=O)N5C)OC(C)C(C)(C)C2=O (stereo not given),-95% [cells stimulated with P. aeruginosa culture filtrate] (active)
25,CCC(C)n1c(O)c(/C=N/Nc2nc3c(c(=O)n(C)c(=O)n3C)n2C)c(=O)[nH]c1=S (stereo not given),-14.1%
26,CCCCCCCCCCCCn1ccc(=N)cc1,-61.1% (active)
27,Cc1c(Oc2cc(NN3CCCCC3)c([N+](=O)[O-])cc2[N+](=O)[O-])cccc1[N+](=O)[O-],-5.7%
28,Cc1ccc(CN2CCCC(C(=O)c3ccc4c(c3)OCO4)C2)cc1C (stereo not given),-12.8%
29,COCCNC(=O)CN1C2CCC1CC(O)(c1cccnc1)C2 (stereo not given),1.5%
30,C[C@]12CC[C@H](O)C[C@H]1CC[C@@H]1C2CC[C@]2(C)[C@@H](C3=CC(=O)OC3)[C@@H](O)C[C@]12O (stereo not given in full),-53.3% [cells stimulated with P. aeruginosa culture filtrate] (active)
